Assay outcomes: PubChem, The Scripps Research Institute Molecular Screening Center
M1 antag: blocks human M1 muscarinic receptor; P11229; CHO-K1 hM1, Fluo-8 calcium fluorescence, ACh EC80 antagonist; inhibition, % at 3 µM; 360,000 compounds, 1.3% hits;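 active = percent inhibition above its own plate's cutoff, namely the mean of that plate's compound wells plus 3 SD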;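 note: peak over basal fluorescence ratio during 140 s after agonist addition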
M4 antag: antagonists of human muscarinic M4 receptor (CHRM4); inhibition, % at 3 µM; CHO-hM4 cells, ACh EC80, Fluo-8 calcium fluorescence; P08173; 360,000 compounds, 0.73% hits;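 active = inhibition above its plate's cutoff, the mean inhibition of sample wells plus 3 SD, cut at about 27% in these data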
Target sequence (P08173 whole entry, looked up): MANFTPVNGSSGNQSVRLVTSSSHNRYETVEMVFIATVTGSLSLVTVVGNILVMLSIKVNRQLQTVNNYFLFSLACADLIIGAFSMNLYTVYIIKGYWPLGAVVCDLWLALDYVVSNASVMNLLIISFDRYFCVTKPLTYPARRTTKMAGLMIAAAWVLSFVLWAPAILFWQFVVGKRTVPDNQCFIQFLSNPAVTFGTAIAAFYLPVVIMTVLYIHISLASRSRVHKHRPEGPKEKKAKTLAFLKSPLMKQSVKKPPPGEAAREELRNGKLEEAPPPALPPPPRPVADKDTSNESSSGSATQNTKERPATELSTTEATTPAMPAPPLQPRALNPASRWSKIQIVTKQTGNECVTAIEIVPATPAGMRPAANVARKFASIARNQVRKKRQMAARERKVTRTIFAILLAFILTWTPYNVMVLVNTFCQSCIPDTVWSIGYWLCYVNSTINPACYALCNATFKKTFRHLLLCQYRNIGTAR
CHRM4 PAM: CHRM4 positive allosteric modulation. P08173. CHO-K1 hM4/Gqi5, Fluo-8 calcium fluorescence, ACh EC20; 0% = ACh EC20, 100% = maximal ACh. activation, % at 3 µM. 360,000 compounds, 0.4% hits. AID 624126;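 active = activation above its plate's cutoff, the mean activation of sample wells plus 3 SD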
M1 PAM: potentiates human M1 receptor response to acetylcholine | CHO-K1 hM1, Fluo-8 calcium fluorescence, ACh EC20; 0% = ACh EC20, 100% = maximal ACh | activation, % at 3 µM | 360,000 compounds, 0.088% hits; in the data active = activation above about 19%, passing the limit was not always enough
M4 ag: CHRM4 agonism in calcium assay. CHO-K1 hM4/Gqi5, Fluo-8 calcium fluorescence; vehicle 0%, full acetylcholine response 100%. activation, % at 3 µM. 360,000 compounds, 0.14% hits;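 active = activation above the run mean over all test wells plus 3 SD, cut at about 32% in these data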;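 note: peak over basal fluorescence ratio per well then scaled between controls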
M1 ag: agonists of human M1 muscarinic receptor | P11229 | CHO-K1 hM1, Fluo-8 calcium fluorescence, agonist mode; 0% DMSO, 100% acetylcholine EC100 | activation, % at 3 µM | 360,000 compounds, 0.33% hits;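 active = activation above the run's mean compound activation plus 3 SD, cut at about 16% in these data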;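 note: peak over basal fluorescence ratio within a 140 s kinetic read after compound addition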
Large screens that a line does not name were inactive. Hits are enriched below; roughly 2.2% of the tested compounds scored in any of these assays.

COc1ccc(CN(C)c2ccc(S(=O)(=O)N3CCN(C)CC3)cc2[N+](=O)[O-])cc1OC	M1 antag 42.5
Cc1c(NC(=S)NC(=O)c2ccccc2Cl)c(=O)n(-c2ccccc2)n1C	M1 PAM 29
O=c1oc2c(O)cccc2cc1-c1nc2ccccc2[nH]1	M1 ag 17.9
Cc1ccc[n+](CC(=O)c2cc3ccccc3oc2=O)c1	M1 antag 90.4
COc1cc(/C=C/C(O)=C/C(=O)/C=C/c2ccc(O)cc2)ccc1O	M1 antag 39, M4 antag 27, M4 ag 50, M1 ag 18
Cc1c(P(=S)(c2ccccc2)c2ccccc2)[n+]2ccccc2n1CCc1ccccc1	M1 antag 47.5, M4 antag 56.0
Cn1cnc([N+](=O)[O-])c1S(=O)(=O)Oc1cccc2ccccc12	none
COc1ccccc1NC(=S)NCCN1CCOCC1	none
COC(=O)c1sc(-c2ccc(Cl)cc2)cc1NC(=O)COCC(=O)O	none
CCC(=O)N1CCN(c2ccc(NC(=O)c3ccco3)cc2Cl)CC1	none
CCOc1cccc(-c2c(C(=O)N/N=C(\C)c3cccs3)nnn2-c2nonc2N)c1	M1 ag 31
O=C1/C(=C\c2cc(Cl)c(O)c(Cl)c2)SC(=S)N1Cc1ccccc1	M1 antag 54, M1 ag 51
Cc1cccc(N2C(=O)CN=C2Nc2nc(C)cc(C)n2)c1	CHRM4 PAM 18
CCOc1cc(C(=O)OCc2cccc(OC)c2OC)ccc1OCC(=O)N1CCOCC1	none
CCOC(=O)c1cccc(NC(=O)CN(C)S(=O)(=O)c2cnc[nH]2)c1	none
Cc1ccc(S(=O)(=O)/N=C2/NC(=O)/C(=C/c3cc([N+](=O)[O-])ccc3O)S2)cc1	M4 antag 30, M4 ag 108, M1 ag 32
C[C@H](CO)N1C[C@H](C)[C@@H](CN(C)C(=O)Nc2ccccc2)Oc2c(NS(=O)(=O)c3ccc(F)cc3)cccc2C1=O	M1 PAM 26
COc1ccc(NS(=O)(=O)c2cccc(C(=O)N/N=C/c3cn(-c4ccccc4)nc3-c3ccc(OC)cc3)c2)cc1	none
Cc1cc(Cl)c(OCCOCCN2CCN(C)CC2)c(Br)c1	none
CCc1ccc(N(CC(=O)NCC2CCCO2)C(=O)CCC(=O)Nc2nccs2)cc1 (stereo not given)	none
COc1cc(/C=C2\S/C(=N/S(=O)(=O)c3ccc(C)cc3)NC2=O)c([N+](=O)[O-])cc1OC	none
CNC(=S)NC1CC2CCCC(C1)N2Cc1ccc(C)cc1 (stereo not given)	none
COc1ccc(C(=O)NNC(=S)NC(=O)c2cccnc2)cc1	none
Cc1cc([N+](=O)[O-])nn1CC(=O)NC1CCCCC1	none
CCOc1cc(CNCCSc2nnnn2C)cc(Br)c1OCc1ccc(F)cc1	M4 antag 28
CCOC(=O)[C@H]1[C@H]2COc3ccccc3[C@@H]2N2C(=O)c3cc(OC)c(OC)cc3NC(=O)[C@@]12C	M4 antag 35.1
CCCOc1ccc(C(C(=O)OCCN(CC)CC)c2ccccc2)cc1 (stereo not given)	M1 antag 98
COc1ccccc1Nc1nc(N)nc(CN2CCN(Cc3ccccc3)CC2)n1	none
CCCCCC[N+](C)(C)CCSSCC[N+](C)(C)CCCCCC	none
CCOC(=O)C1CCCN(C(=O)COc2ccccc2O)C1 (stereo not given)	M1 antag 61.7, M1 ag 73.6
CCOC(=O)C1CCN(C(=O)c2cccnc2)CC1	M1 PAM 27
Cc1cc(NC(=O)COC(=O)C2CC(=O)N(c3cccc(Cl)c3)C2)no1 (stereo not given)	M1 PAM 30.7
CCCCOc1ccc(C(O)C(CN2CCCCC2)c2ccccc2)cc1 (stereo not given)	M1 antag 35
CCOC(=O)C1=C[C@@H](C(C)C)N(S(=O)(=O)c2ccc([N+](=O)[O-])cc2)[C@H]1c1ccccc1	M1 antag 58
CN(C(=O)COC(=O)c1ccc(S(=O)(=O)N2CCCCCC2)cc1)c1ccccc1	none
CCN(CC)CCNC(=O)Cn1nc(Cc2ccncc2)c2ccccc2c1=O	none
Fc1ccccc1-c1csc(=Nc2cccnc2)n1CCCn1ccnc1	M1 antag 30
CCOC(=O)C1CCN(C(=O)c2cccc(C(=O)N3CCC(C(=O)OCC)CC3)c2)CC1	none
COc1ccc(CN2CCNC(=O)C2CC(=O)NC2CCCCCCC2)cc1OC (stereo not given)	M4 antag 36
CCN1CCOC(CC(=O)Nc2cccc([N+](=O)[O-])c2)C1=O (stereo not given)	none
CCCN1C(=O)c2cccc3c(N4CCCCC4)ccc(c23)C1=O	none
Cc1ccccc1/C=C/C(=O)NCC(=O)N1CCC(N(C)C2CCCCC2C)CC1 (stereo not given)	M1 antag 26.5
CC(/C=N\NC(=O)CN1CCN(Cc2ccccc2)CC1)=C\c1ccco1	none
CCCCOc1ccc(C(=O)OC2CC(C)N(C)CC2C)cc1 (stereo not given)	M1 antag 44.4
Cc1cc(C)cc(NC(=S)N2C3CCCC2CC(NC(=O)C2CC2)C3)c1 (stereo not given)	M1 antag 27
O=C(NCc1ccc(F)c(F)c1)c1cccc2c(-c3cccnc3)coc12	none
CCN(CC)CCOC(=O)C1(c2ccccc2)CCOCC1	none
CNC(=O)c1ccc(NC(=O)C2CCN(S(=O)(=O)c3cccc(C(F)(F)F)c3)CC2)cc1	M1 antag 30
COc1ccccc1OCCSc1nc2ccccc2n1CC(O)CO (stereo not given)	none
CCC(C(=O)NCCC(C)C)n1ccc2cc(S(=O)(=O)N3CCCCC3)ccc21 (stereo not given)	M1 antag 45
CCOC(=O)/C(C(N)=NC)=C(\O)c1ccccc1	none
COc1ccc(CN([C@H](CO)CC(C)C)S(=O)(=O)N(Cc2ccccc2)[C@H](CO)CC(C)C)cc1	M4 antag 41
CCOC(=O)c1c(NC(=O)c2ccc(S(=O)(=O)N3CCOCC3)cc2)sc2c1CC(C)(C)NC2(C)C	none
COCC(C)NC(C(=O)Nc1ccc(Cl)c([N+](=O)[O-])c1)c1ccccc1 (stereo not given)	M1 PAM 31
CCCn1cc(CN2CCCC(C(=O)c3cccc(OC(C)C)c3)C2)c(C)n1 (stereo not given)	M1 antag 39
COc1ccc(CCNc2cc(C)nc3c(-c4ccccc4)cnn23)cc1OC	none
Cc1c(Nc2nc3ccccc3nc2NS(=O)(=O)c2ccccc2)c(=O)n(-c2ccccc2)n1C	none
CCCCN(C)C(=O)c1ccc(CS(=O)(=O)c2ccccc2C)o1	CHRM4 PAM 17.8
Cc1occc1C(=O)NC(C)C(C)(C)C (stereo not given)	M4 antag 29
Cc1ccc(OC(F)F)c(NC(=O)Nc2cccc(C(F)(F)F)c2)c1	M1 antag 28
CN(C)[C@@H]1CCC[C@H]1OC(=O)C(c1ccccc1)c1ccccc1	M1 antag 91.7
CCc1ccc(N2CC(C(=O)N3CCN(c4ccccn4)CC3)CC2=O)cc1 (stereo not given)	CHRM4 PAM 26
